Among the test systems are EPHA1; EPHA2; EPHA3; EPHA4; EPHA5; EPHA6; EPHA7; EPHA8; EPHB1; EPHB2; EPHB3; EPHB4; EPHB6; ERBB2; ERBB3; ERBB4.
Common to all, as to settings: concentration: 1 μM, replicates: in singlicate; n = 1
Another assay relates to T1, ERK1.
T1 construct: gene MAPK3

The next assay relates to T2, ERK2.
T2 construct: gene MAPK1

In a further assay the test system is T3, ERK3.
T3 construct: gene MAPK6

In the next assay the test system is T4, ERK4.
T4 construct: gene MAPK4

The values that follow come from PMC5540273 (PLoS ONE, 2017).
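Note: KINOMEscan kinase panel screen.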

As for `COC(=O)c1c(-c2ccccc2)c2cc(Br)ccc2c(=O)n1Cc1ccc(S(C)(=O)=O)cc1`, the “%Inh” value in the assay on EPHA1 was 0%; with EPHA2, 22%; in the assay with EPHA3 it was 0%; in the assay with EPHA4, 33%; in the assay on EPHA5, 16%; with EPHA6, 45%. In addition, the “%Inh” value turned out to be 24% in the assay with EPHA7; 23% in the assay on EPHA8; 14% in the assay on EPHB1; 21% in the assay on EPHB2; 30% with EPHB3; 18% in the assay with EPHB4. Besides, the “%Inh” value in the assay with EPHB6 is on record as 34%; with ERBB2 it was 55%; in the assay with ERBB3, 6%; in the assay on ERBB4, 13%; in the assay on ERK1, 1%; in the assay on ERK2, 38%. Besides, the “%Inh” value is given as 4% in the assay on ERK3 and 3% in the assay on ERK4.
For the compound `O=C(Nc1ccc2c(c1)OCO2)NC1CCN(c2ccnc(NCc3ccc(F)cc3)n2)CC1` [GSK1379859], the “%Inh” value with EPHA1 is 8%; in the assay on EPHA2 it was 0%; with EPHA3, 0%; with EPHA4 it was 13%; in the assay on EPHA5, 0%; in the assay on EPHA6, 8%. In addition, the “%Inh” value worked out at 1% in the assay with EPHA7; 0% with EPHA8; 0% in the assay with EPHB1; 37% in the assay with EPHB2; 15% with EPHB3; 0% in the assay on EPHB4. In addition, the “%Inh” value in the assay with EPHB6 is 4%; in the assay with ERBB2, 35%; in the assay on ERBB3, 0%; in the assay on ERBB4, 43%; with ERK1 it was 0%; in the assay with ERK2 it was 0%. The “%Inh” value in the assay with ERK3 turned out to be 9%; in the assay with ERK4 it was 3%.
In the case of `CN(C)c1cc(-c2ccc3c(N)n[nH]c3c2)nc(N)n1` [GSK2219329], the “%Inh” value with EPHA1 is 15%; in the assay with EPHA2, 0%; in the assay with EPHA3, 4%; in the assay with EPHA4, 8%; in the assay with EPHA5, 0%; with EPHA6 it was 0%. In addition, the “%Inh” value came out at 0% with EPHA7; 3% in the assay with EPHA8; 14% in the assay on EPHB1; 0% with EPHB2; 9% with EPHB3; 13% in the assay on EPHB4. Besides, the “%Inh” value amounted to 3% with EPHB6; 25% with ERBB2; 0% with ERBB3; 30% in the assay on ERBB4; 15% in the assay with ERK1; 0% in the assay with ERK2. In addition, the “%Inh” value amounted to 11% in the assay on ERK3 and 0% in the assay on ERK4.
Take `COc1cccc(C2=C(Nc3cccc(C(=O)O)c3)C(=O)NC2=O)c1` [SB-390770]: the “%Inh” value was 9% in the assay on EPHA1; 23% with EPHA2; 0% in the assay on EPHA3; 10% with EPHA4; 0% in the assay with EPHA5; 11% in the assay on EPHA6. Further, the “%Inh” value worked out at 0% in the assay on EPHA7; 0% in the assay on EPHA8; 8% in the assay on EPHB1; 9% in the assay on EPHB2; 8% with EPHB3; 7% with EPHB4. The “%Inh” value with EPHB6 is reported as 21%; in the assay with ERBB2, 6%; with ERBB3 it was 16%; with ERBB4, 0%; in the assay on ERK1, 0%; in the assay on ERK2 it was 0%. Moreover, the “%Inh” value is 2% with ERK3 and 0% with ERK4.
In the case of `Nc1ncnc2c1ncn2-c1cccc(F)c1` [SKF-97560], the “%Inh” value with EPHA1 was 11%; in the assay on EPHA2, 9%; with EPHA3, 0%; in the assay on EPHA4, 4%; in the assay with EPHA5 it was 0%; in the assay with EPHA6, 0%. Moreover, the “%Inh” value turned out to be 10% in the assay with EPHA7; 10% in the assay with EPHA8; 17% with EPHB1; 4% in the assay with EPHB2; 0% in the assay on EPHB3; 0% in the assay on EPHB4. Moreover, the “%Inh” value in the assay with EPHB6 is on record as 25%; in the assay with ERBB2 it was 1%; in the assay with ERBB3 it was 20%; with ERBB4, 0%; in the assay with ERK1, 9%; in the assay with ERK2, 0%. Also, the “%Inh” value stood at 13% in the assay on ERK3 and 2% in the assay with ERK4.
As for `CCS(=O)(=O)c1ccc(OC)c(Nc2ncc(-c3ccc(F)cc3)o2)c1.Cl` [GW591947], the “%Inh” value in the assay with EPHA1, with EPHA2, in the assay on EPHA3, in the assay with EPHA4, in the assay with EPHA5 and in the assay with EPHA6 was 0% in each case. The “%Inh” value was 0% in the assay with EPHA7; 1% in the assay on EPHA8; 11% with EPHB1; 64% in the assay on EPHB2; 0% in the assay with EPHB3; 0% in the assay with EPHB4. Further, the “%Inh” value was found to be 0% in the assay with EPHB6; 13% in the assay with ERBB2; 0% in the assay with ERBB3; 0% in the assay with ERBB4; 8% in the assay with ERK1; 7% in the assay with ERK2. In addition, the “%Inh” value in the assay with ERK3 was 13%; in the assay with ERK4 it was 21%.
For `FC(F)(F)c1ccc(-c2ncn(CCCN3CCOCC3)c2-c2ccncc2)cc1` [SB-217780], the “%Inh” value in the assay with EPHA1 came to 6%; in the assay with EPHA2, 5%; in the assay with EPHA3 it was 0%; in the assay on EPHA4 it was 12%; in the assay on EPHA5, 0%; in the assay on EPHA6 it was 7%. Besides, the “%Inh” value with EPHA7 came to 0%; with EPHA8, 0%; in the assay with EPHB1, 0%; with EPHB2 it was 0%; with EPHB3, 0%; with EPHB4, 9%. The “%Inh” value in the assay with EPHB6 is 18%; in the assay on ERBB2 it was 16%; in the assay with ERBB3, 0%; with ERBB4, 47%; with ERK1, 0%; in the assay on ERK2, 0%. Moreover, the “%Inh” value in the assay on ERK3 was found to be 7%; in the assay on ERK4, 0%.
On to `COc1cccc(-n2cnc3c(N)ncnc32)c1` [SKF-97416], for which the “%Inh” value with EPHA1 amounted to 9%; with EPHA2 it was 0%; in the assay on EPHA3, 4%; in the assay with EPHA4, 4%; with EPHA5, 3%; with EPHA6, 0%. The “%Inh” value with EPHA7 was 0%; in the assay on EPHA8 it was 0%; in the assay with EPHB1, 0%; in the assay on EPHB2 it was 19%; in the assay on EPHB3, 0%; with EPHB4, 0%. For the same compound, the “%Inh” value in the assay on EPHB6 amounted to 28%; in the assay on ERBB2 it was 31%; with ERBB3, 46%; in the assay on ERBB4, 1%; in the assay on ERK1, 0%; in the assay with ERK2 it was 0%. Further, the figures for the “%Inh” value in the assay on ERK3 and in the assay on ERK4 were 5% and 0%, respectively.
On to `COc1cc2nccc(Nc3cccc(Oc4ccccc4)c3)c2cc1OC.Cl` [GW284543], for which the “%Inh” value in the assay with EPHA1 is on record as 10%; in the assay on EPHA2, 0%; in the assay with EPHA3, 12%; in the assay on EPHA4, 0%; with EPHA5, 0%; with EPHA6 it was 0%. Besides, the “%Inh” value with EPHA7 was determined as 0%; in the assay on EPHA8, 6%; with EPHB1, 11%; in the assay with EPHB2 it was 0%; in the assay with EPHB3 it was 0%; with EPHB4 it was 0%. Moreover, the “%Inh” value in the assay on EPHB6 is on record as 79%; in the assay on ERBB2 it was 24%; in the assay with ERBB3, 66%; in the assay with ERBB4 it was 31%; in the assay with ERK1, 18%; in the assay on ERK2 it was 0%. For the same compound, the “%Inh” value in the assay on ERK3 is listed as 0%; with ERK4 it was 10%.
With `Cc1cc(Nc2nc(-c3cccc(C)n3)nc3ccccc23)ccn1` [GW872411], the “%Inh” value in the assay on EPHA1 turned out to be 0%; in the assay on EPHA2, 0%; in the assay on EPHA3, 18%; in the assay on EPHA4 it was 0%; in the assay with EPHA5, 0%; in the assay on EPHA6, 0%. In addition, the “%Inh” value in the assay on EPHA7, in the assay on EPHA8, in the assay with EPHB1, in the assay on EPHB2, in the assay with EPHB3 and in the assay with EPHB4 was 0% each time. Further, the “%Inh” value with EPHB6, with ERBB2, in the assay on ERBB3, in the assay with ERBB4, with ERK1 and in the assay on ERK2 was 0% in each case. Besides, the “%Inh” value in the assay on ERK3 and in the assay with ERK4 was 0% in each case.
